# Of roughly 7,900 targets only a part is listed; those with a hit were picked by preference. About 0.6% of all pairs of compound and target were hits. A number with no mark means an inactive call.
# Legend:
# Test in all cases: log2 fold change, soluble protein after heating vs DMSO (PISA); higher = thermal stabilisation; K562 cells, 10 uM, 30 min; active = over 0.2 and 3.5 SD of the protein, either way, in both replicates (recomputed)
# [1] = compound: CN1CCN(CCOc2cc(OC3CCOCC3)c3c(Nc4c(Cl)ccc5c4OCO5)ncnc3c2)CC1 [saracatinib]
# Method in brief: (§1)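 K562 cells at 2×10^6 cells/mL were treated with 10 μM compound for 30 min. Aliquots were heated for 3 min across 48°C-58°C, pooled, and extracted in PBS with 0.5% NP-40 at 4°C; soluble protein was the supernatant after 21,000xg for 90 min. Soluble protein was quantified by TMTpro 16plex LC-MS/MS with channel sums equalised, and reported as log2 fold change in thermal stability against DMSO controls, with values from duplicates.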
# [2] = compound: CN1CCN(c2nc(C3=C(c4c[nH]c5ccccc45)C(=O)NC3=O)c3ccccc3n2)CC1 [sotrastaurin]
# Method in brief: as §1
# [3] = compound: CN1CC[C@H](c2c(O)cc(O)c3c(=O)cc(-c4ccccc4Cl)oc23)[C@H](O)C1 [alvocidib]
# Method in brief: as §1
# [4] = compound: CN1CCc2c(c3ccccc3n2Cc2ccc(C(=O)NO)cc2)C1 [Tubastatin A]
# Method in brief: as §1
# [5] = compound: CNC(=O)C1=CC=CC=C1NC2=NC(=NC=C2Cl)NC3=C(C=C(C=C3)N4CCOCC4)OC
# Method in brief: as §1
# [6] = compound: CNC(=O)c1ccc(Nc2ncc(C(F)(F)F)c(NCc3nccnc3N(C)S(C)(=O)=O)n2)cc1 [defactinib]
# Method in brief: as §1
# [7] = compound: CNCc1ccc(-c2[nH]c3cc(F)cc4c3c2CCNC4=O)cc1 [rucaparib]
# Method in brief: as §1
# [8] = compound: CNc1nc(-c2ccc3c(N)n[nH]c3c2)cc(N2C[C@@H](C(=O)NC3CCCCC3)CC[C@H]2C)n1
# Method in brief: as §1
# [9] = compound: COC(=O)N[C@@H](C)CNc1nccc(-c2cn(C(C)C)nc2-c2cc(Cl)cc(NS(C)(=O)=O)c2F)n1 [encorafenib]
# Method in brief: as §1
# [10] = compound: COC(=O)[C@H](CCSC)NC(=O)C1=C(C=C(C=C1)NC[C@H](CS)N)C2=CC=CC=C2
# Method in brief: as §1
# [11] = compound: COC1=CC=C(C=C1)CN2C=CC3=C2C=C(C=C3)C(=O)NO
# Method in brief: as §1
# [12] = compound: CON(C)C(=O)N1N=C(c2cc(F)ccc2F)S[C@@]1(CCCN)c1ccccc1 [filanesib]
# Method in brief: as §1
# [13] = compound: CO[C@H]1C[C@@H]2CC[C@@H](C)[C@@](O)(O2)C(=O)C(=O)N2CCCC[C@H]2C(=O)O[C@H]([C@H](C)C[C@@H]2CC[C@H](n3cnnn3)[C@H](OC)C2)CC(=O)[C@H](C)/C=C(\C)[C@@H](O)[C@@H](OC)C(=O)[C@H](C)C[C@H](C)/C=C/C=C/C=C/1C [zotarolimus]
# Method in brief: as §1
# [14] = compound: COc1cc(C(=O)O)ccc1NC(=O)[C@@H]1N[C@@H](CC(C)(C)C)[C@](C#N)(c2ccc(Cl)cc2F)[C@H]1c1cccc(Cl)c1F [idasanutlin]
# Method in brief: as §1
# [15] = compound: COc1cc(Nc2ncc3c(n2)-c2ccc(Cl)cc2C(c2c(F)cccc2OC)=NC3)ccc1C(=O)O [alisertib]
# Method in brief: as §1
# [16] = compound: COc1cc2nc(-c3cc(F)ccc3O)nc(N[C@@H]3CNC[C@H]3C(C)(C)O)c2cc1OC
# Method in brief: as §1
# [17] = compound: COc1cccc2cc(-c3nc([C@H]4CC[C@H](C(=O)O)CC4)n4ncnc(N)c34)[nH]c12
# Method in brief: as §1
# [18] = compound: CS(=O)(=O)CCNCc1ccc(-c2ccc3ncnc(Nc4ccc(OCc5cccc(F)c5)c(Cl)c4)c3c2)o1 [lapatinib]
# Method in brief: as §1
# [19] = compound: CS(=O)(=O)N1CCN(Cc2cc3nc(-c4cccc5[nH]ncc45)nc(N4CCOCC4)c3s2)CC1 [pictilisib]
# Method in brief: as §1
# [20] = compound: COc1cc2ncnc(Nc3ccc(F)c(Cl)c3)c2cc1OCCCN1CCOCC1 [gefitinib]
# Method in brief: as §1
# UniProt Q9UBY8, sequence (Q9UBY8 whole entry, looked up): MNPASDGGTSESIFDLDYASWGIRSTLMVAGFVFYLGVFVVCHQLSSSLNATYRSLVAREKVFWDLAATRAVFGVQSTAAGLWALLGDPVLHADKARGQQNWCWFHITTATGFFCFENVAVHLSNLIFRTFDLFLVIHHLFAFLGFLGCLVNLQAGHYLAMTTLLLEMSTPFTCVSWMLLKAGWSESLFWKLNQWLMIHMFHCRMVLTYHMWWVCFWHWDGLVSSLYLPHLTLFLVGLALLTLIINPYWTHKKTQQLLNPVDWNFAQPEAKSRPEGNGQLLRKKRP
# UniProt Q8N1A6, sequence (Q8N1A6 whole entry, looked up): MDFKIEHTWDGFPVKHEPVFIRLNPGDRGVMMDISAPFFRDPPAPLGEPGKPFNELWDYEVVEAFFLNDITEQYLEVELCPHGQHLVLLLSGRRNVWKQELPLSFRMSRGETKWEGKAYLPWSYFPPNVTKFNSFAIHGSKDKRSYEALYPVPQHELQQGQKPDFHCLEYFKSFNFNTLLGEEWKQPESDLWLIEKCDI
# UniProt P48729, sequence (P48729 whole entry, looked up): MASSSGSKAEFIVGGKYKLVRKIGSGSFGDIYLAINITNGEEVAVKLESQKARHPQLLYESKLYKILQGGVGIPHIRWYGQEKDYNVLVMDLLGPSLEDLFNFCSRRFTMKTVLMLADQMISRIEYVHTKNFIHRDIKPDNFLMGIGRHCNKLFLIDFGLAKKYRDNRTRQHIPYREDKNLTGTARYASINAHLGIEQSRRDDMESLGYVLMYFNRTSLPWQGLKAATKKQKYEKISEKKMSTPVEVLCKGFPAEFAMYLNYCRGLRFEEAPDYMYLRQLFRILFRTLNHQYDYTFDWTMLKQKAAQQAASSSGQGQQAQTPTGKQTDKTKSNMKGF
# UniProt Q96GQ5, sequence (Q96GQ5 whole entry, looked up): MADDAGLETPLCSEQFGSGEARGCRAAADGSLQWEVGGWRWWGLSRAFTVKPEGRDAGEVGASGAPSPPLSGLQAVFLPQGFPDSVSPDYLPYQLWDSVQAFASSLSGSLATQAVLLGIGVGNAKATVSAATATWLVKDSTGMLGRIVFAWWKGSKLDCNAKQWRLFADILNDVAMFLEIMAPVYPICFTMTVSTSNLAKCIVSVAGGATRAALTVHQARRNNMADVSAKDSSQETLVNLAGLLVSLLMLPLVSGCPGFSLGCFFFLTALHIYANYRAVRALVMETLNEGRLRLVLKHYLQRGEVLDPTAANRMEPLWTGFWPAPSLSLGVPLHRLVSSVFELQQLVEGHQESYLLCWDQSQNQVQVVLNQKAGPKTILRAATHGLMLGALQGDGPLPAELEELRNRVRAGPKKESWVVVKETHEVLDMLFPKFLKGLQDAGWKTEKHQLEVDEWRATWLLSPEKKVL
# UniProt Q14194, sequence (Q14194 whole entry, looked up): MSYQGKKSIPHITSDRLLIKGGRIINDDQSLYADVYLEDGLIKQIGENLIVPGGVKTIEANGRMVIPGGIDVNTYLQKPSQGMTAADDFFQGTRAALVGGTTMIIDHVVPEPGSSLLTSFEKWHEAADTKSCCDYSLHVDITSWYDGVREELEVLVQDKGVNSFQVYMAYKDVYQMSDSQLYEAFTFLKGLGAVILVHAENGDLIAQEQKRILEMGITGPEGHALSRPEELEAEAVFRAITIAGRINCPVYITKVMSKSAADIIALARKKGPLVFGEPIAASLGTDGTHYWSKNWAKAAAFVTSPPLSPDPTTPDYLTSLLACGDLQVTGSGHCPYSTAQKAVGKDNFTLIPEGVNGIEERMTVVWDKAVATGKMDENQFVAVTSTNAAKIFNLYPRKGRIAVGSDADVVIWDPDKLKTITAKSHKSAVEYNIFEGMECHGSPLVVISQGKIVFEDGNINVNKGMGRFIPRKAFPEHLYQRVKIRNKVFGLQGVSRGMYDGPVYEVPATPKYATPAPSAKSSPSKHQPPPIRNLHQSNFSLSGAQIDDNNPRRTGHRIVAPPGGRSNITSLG
# UniProt Q13111, sequence (Q13111 whole entry, looked up): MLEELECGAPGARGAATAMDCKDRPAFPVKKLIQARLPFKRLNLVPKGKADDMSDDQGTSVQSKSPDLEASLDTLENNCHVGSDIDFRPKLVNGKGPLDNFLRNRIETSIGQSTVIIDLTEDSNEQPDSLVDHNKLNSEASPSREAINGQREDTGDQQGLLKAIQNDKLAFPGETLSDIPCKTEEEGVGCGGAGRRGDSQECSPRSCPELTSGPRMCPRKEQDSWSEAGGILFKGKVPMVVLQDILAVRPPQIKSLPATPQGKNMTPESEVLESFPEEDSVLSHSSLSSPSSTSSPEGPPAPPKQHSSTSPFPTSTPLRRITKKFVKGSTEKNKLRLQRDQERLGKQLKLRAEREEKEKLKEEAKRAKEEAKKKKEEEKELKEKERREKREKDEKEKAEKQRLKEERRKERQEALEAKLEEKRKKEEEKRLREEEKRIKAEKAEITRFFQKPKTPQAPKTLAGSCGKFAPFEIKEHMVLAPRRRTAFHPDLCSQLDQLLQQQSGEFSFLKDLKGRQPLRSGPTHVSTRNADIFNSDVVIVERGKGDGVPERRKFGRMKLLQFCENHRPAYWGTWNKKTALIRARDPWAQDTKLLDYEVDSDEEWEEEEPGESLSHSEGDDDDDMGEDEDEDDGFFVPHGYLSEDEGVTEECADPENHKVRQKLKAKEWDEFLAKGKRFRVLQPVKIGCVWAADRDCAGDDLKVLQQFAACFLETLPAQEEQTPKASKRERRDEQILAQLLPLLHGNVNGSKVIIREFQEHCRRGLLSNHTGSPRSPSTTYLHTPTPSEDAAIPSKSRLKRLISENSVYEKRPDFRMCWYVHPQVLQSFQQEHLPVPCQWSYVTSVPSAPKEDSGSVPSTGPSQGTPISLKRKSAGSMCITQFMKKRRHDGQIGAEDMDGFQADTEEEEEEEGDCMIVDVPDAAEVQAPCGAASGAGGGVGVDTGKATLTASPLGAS
# UniProt Q86X95, sequence (Q86X95 whole entry, looked up): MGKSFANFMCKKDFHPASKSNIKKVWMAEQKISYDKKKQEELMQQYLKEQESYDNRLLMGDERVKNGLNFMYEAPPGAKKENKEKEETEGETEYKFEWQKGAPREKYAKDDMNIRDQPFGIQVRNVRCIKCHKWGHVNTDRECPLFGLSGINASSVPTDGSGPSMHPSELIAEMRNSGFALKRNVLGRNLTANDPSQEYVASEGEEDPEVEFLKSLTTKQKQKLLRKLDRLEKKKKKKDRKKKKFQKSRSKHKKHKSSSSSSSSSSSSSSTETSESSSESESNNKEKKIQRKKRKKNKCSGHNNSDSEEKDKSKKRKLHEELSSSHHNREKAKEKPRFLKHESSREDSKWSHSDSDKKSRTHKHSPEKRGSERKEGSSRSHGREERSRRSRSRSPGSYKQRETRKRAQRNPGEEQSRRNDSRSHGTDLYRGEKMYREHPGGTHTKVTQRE
# UniProt Q9BSQ5, sequence (Q9BSQ5 whole entry, looked up): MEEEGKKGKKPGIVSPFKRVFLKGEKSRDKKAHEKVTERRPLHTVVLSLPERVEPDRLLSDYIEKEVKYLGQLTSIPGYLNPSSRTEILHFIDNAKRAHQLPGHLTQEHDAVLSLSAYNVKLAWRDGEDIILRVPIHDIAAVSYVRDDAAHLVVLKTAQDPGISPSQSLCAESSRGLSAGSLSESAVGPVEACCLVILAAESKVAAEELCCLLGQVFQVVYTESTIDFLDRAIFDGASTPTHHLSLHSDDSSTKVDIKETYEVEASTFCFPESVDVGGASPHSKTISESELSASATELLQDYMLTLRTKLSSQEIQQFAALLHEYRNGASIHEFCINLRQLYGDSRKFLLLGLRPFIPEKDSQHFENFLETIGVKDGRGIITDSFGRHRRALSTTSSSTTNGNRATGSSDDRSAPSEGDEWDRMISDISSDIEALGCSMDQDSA
# UniProt Q8IWV2, sequence (Q8IWV2 whole entry, looked up): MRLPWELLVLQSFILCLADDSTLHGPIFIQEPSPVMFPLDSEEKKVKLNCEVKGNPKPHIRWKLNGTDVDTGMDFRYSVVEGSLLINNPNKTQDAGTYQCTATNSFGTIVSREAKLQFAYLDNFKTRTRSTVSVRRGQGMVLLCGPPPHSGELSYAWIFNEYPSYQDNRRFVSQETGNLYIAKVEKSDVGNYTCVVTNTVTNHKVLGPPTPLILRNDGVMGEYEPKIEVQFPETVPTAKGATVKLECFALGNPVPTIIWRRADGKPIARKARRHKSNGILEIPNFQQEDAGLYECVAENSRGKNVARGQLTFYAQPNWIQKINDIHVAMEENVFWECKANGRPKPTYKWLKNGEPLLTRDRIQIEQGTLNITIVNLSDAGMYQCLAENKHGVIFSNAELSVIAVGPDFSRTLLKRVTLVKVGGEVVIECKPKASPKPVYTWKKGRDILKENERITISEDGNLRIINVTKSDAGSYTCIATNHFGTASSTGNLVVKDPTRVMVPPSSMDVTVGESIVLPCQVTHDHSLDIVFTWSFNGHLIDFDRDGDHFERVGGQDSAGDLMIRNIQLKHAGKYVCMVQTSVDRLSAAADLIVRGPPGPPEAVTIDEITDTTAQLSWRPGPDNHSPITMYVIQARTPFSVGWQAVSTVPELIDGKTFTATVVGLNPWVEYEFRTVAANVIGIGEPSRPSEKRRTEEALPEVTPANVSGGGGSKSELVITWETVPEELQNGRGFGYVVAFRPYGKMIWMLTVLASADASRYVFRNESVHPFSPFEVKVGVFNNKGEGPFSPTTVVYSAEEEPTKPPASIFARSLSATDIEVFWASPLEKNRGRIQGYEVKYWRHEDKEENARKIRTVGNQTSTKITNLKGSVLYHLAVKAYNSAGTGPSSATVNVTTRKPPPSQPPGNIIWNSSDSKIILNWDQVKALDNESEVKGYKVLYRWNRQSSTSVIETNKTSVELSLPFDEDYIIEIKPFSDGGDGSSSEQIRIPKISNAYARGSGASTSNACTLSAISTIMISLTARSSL
# UniProt P67870, sequence (P67870 whole entry, looked up): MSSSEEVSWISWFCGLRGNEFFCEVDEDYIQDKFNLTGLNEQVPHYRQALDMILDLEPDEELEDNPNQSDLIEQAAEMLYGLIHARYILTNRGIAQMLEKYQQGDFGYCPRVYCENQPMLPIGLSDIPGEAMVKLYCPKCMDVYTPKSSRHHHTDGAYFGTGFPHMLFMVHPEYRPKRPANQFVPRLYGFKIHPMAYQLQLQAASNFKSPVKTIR
Target,log2 fold change [1],log2 fold change [2],log2 fold change [3],log2 fold change [4],log2 fold change [5],log2 fold change [6],log2 fold change [7],log2 fold change [8],log2 fold change [9],log2 fold change [10],log2 fold change [11],log2 fold change [12],log2 fold change [13],log2 fold change [14],log2 fold change [15],log2 fold change [16],log2 fold change [17],log2 fold change [18],log2 fold change [19],log2 fold change [20]
CIR1 (UniProt Q86X95),-0.02,-0.039,0.256,0.078,-0.061,0.418,0.102,0.057,0.04,0.207,-0.022,0.247,-0.064,0.161,-0.081,-0.019,-0.024,0.078,-0.365,–
CRYM-AS1 (UniProt A6NIL9),-0.092,-0.041,0.063,0.119,-0.347,-0.065,-0.356,0.103,0.024,-0.078,0.159,0.047,0.146,-0.364,0.037,–,-0.041,–,0.109,-0.16
CNTN4 (UniProt Q8IWV2),-0.026,-0.033,-0.065,0.256,-0.225,-0.06,-0.01,-0.016,-0.082,0.004,0.1,0,0.017,-0.148,-0.399,0.341,-0.169,-0.047,0.222,-0.039
C16orf58 (UniProt Q96GQ5),0.042,0.04,-0.032,-0.003,-0.005,-0.031,-0.012,-0.063,0.051,-0.02,-0.059,-0.148,-0.043,-0.053,-0.009,-0.009,0.037,0.004,0.015,0.044
C4orf33 (UniProt Q8N1A6),-0.027,-0.091,-0.07,-0.024,0.048,-0.071,0.091,0.013,-0.076,0.042,-0.055,0.072,-0.009,-0.054,-0.17,-0.026,0.061,0,0.049,0.029
CCM2 isoform 2 (UniProt Q9BSQ5),-0.01,0.056,-0.022,0.073,-0.061,-0.107,0.03,0.087,0.118,-0.033,-0.093,0.026,0.057,–,-0.04,0.154,0.056,0.006,0.022,–
CDC123 (UniProt O75794),-0.039,0.073,-0.033,0.075,-0.043,0.008,-0.017,-0.041,0.052,-0.032,0.005,-0.043,-0.016,0.032,-0.048,0.024,0.001,0.017,-0.027,-0.057
CSNK2B (UniProt P67870),0.074,0.036,-0.035,0.021,0.246,-0.09,-0.116,-0.031,0.024,0.038,0.113,-0.006,-0.002,-0.026,-0.013,-0.196,0.028,0.04,0.079,-0.013
CHAF1A (UniProt Q13111),0.008,0.004,0.041,–,0.133,–,0.198,-0.125,0.094,–,-0.149,0.143,-0.145,0.05,0,0.007,0.004,0.169,0.031,0.169
CD84 (UniProt Q9UIB8),-0.012,-0.144,-0.111,-0.039,-0.119,–,–,0.56 (active),–,–,–,-0.009,-0.194,-0.082,–,–,–,–,–,–
CEMIP2 (UniProt Q9UHN6),-0.104,–,-0.055,-0.005,0.032,0.017,0.046,-0.026,-0.1,0.029,-0.018,–,0.008,0.021,0.202,0.121,0.135,0.026,0.097,0.072
CRMP1 isoform 2 (UniProt Q14194),-0.059,0.107,-0.052,0.025,0.024,-0.149,–,-0.041,–,0.025,–,0.067,-0.045,0.172,–,–,–,–,0.107,-0.407
CCDC167 (UniProt Q9P0B6),-0.05,-0.018,0.061,-0.063,-0.006,–,0.021,0.104,-0.037,–,-0.054,-0.024,-0.027,–,-0.068,-0.148,-0.105,0.016,0.047,-0.021
CASP8 isoform 9 (UniProt Q14790),-0.032,-0.019,–,0.115,0.053,-0.1,0.011,0.04,0.044,0.037,-0.087,-0.017,–,-0.086,-0.107,0.023,0.044,-0.028,0.127,-0.153
CSNK1A1 (UniProt P48729),-0.028,0.011,0.146,0.115,–,0.058,0.128,0.042,0.037,-0.016,0.147,0.08,0.024,0.094,–,-0.214,-0.036,0.019,0.024,-0.106
CORO2A (UniProt Q92828),0.016,0.015,-0.021,-0.055,0.053,-0.015,-0.266,-0.097,0.21,-0.028,–,-0.035,-0.049,-0.071,0.035,-0.057,-0.02,-0.011,-0.11,-0.097
CLN8 (UniProt Q9UBY8),0.073,0.107,0.061,-0.225,0.022,-0.062,-0.061,-0.292,-0.117,0.05,–,0.068,0.13,-0.145,0.04,-0.019,-0.015,0.012,–,0.075
CLN3 (UniProt Q13286),0.046,–,0.107,0.065,0.004,-0.039,0.082,-0.097,-0.053,0.149,0.008,–,-0.1,–,0,0.08,0.139,-0.059,–,-0.028
